# Reference: PubChem BioAssay
# Records with an inconclusive call do not appear. The source made the active and inactive calls.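 Rule for the calls, unless noted: active = normalized viability below 100% at a tested concentration; inactive = the rest.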
# Key:
# [1] = growth inhibition of DIPG glioma cells, dose response, cell-based, SU-DIPG-XIII, MIPE4.0, CellTiter-Glo, qHTS (AID 1347061; cut-off not given, nearly all actives have AC50 up to about 37 µM;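 note: cells exposed to compound for 48 hours before readout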); conditions: SU-DIPG-XIII viability, CellTiter-Glo ATP luminescence
# [2] = growth inhibition of DIPG glioma cells, dose response, cell-based, JHH-DIPG-1, MIPE4.0, CellTiter-Glo, qHTS (AID 1347062; cut-off not given, nearly all actives have AC50 up to about 27 µM); conditions: JHH-DIPG-1 viability, CellTiter-Glo ATP luminescence
# [3] = viability loss in pontine glioma line – cell-based, SU-DIPG-XXV, MIPE5.0, CellTiter-Glo, qHTS, dose response (AID 1347065; cut-off not given, nearly all actives have AC50 up to about 26 µM;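 note: cells exposed to compound for 48 hours before ATP readout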); conditions: CellTiter-Glo ATP luminescence
# [4] = JHH-DIPG-1 glioma cell viability, MIPE5.0 library, CellTiter-Glo luminescence, qHTS (AID 1347067; cut-off not given, nearly all actives have AC50 up to about 26 µM;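 note: cells exposed to compound for 48 hours before readout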); conditions: JHH-DIPG-1 glioma viability, CellTiter-Glo ATP luminescence
# [5] = SU-DIPG-XXV glioma cell viability, MIPE5.0 library, qHTS (AID 1347068; cut-off not given, nearly all actives have IC50 up to about 30 µM)
# [6] = sensitizers of A549 cells to miR-34 induction, primary screen, imaging, A549 dox-inducible miR-34, nuclei and caspase counts (AID 1347080;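 active = compounds whose cell count with miR-34 switched on is under 0.7 times the count with it off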); conditions: A549 miR-34 inducible, Hoechst nuclei count, 48 h
# [7] = modifiers of HSF1 nuclear foci, imaging, Selleck Cancer Library (AID 1347162; in the data active = plate-normalised HSF1 focus index below about 0.46); conditions: human cells, at 10 µM; SSMD: measured here: HSF1 foci SSMD mean; cell count: measured here: cell number; plate-normalised HSF1 focus index: stronger effect = lower value
# [8] = survival rescue of mitochondrial mutant cells in low glucose, primary screen, MELAS cybrids, Rieske KO mouse fibroblasts, CellTiter-Glo (AID 1508586;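 active = mean z-score across replicates of 1.96 or higher in either the MELAS or the Rieske mutant cell line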;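 note: z relative to plate mean and SD of compound and empty wells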)
# [9] = ovarian cancer cell viability with rucaparib, profiling panel, oncology-focused library, rucaparib conditional (AID 1508598); conditions: patient-derived ovarian cancer cells, CellTiter-Glo viability, 144 h, stronger effect = lower value
# [10] = stronger effect = lower value, cell number ratio, induced over uninduced
# [11] = measured here: relative caspase fold change +Dox/-Dox
# [12] = measured here: total cells with miR-34 induction, stronger effect = lower value
# [13] = measured here: total cells without miR-34 induction
# [14] = MELAS cybrid survival, CellTiter-Glo 48 h, stronger effect = higher value
# [15] = Rieske KO mouse fibroblast survival, CellTiter-Glo 72 h
# [16] = at 0.000305 µM, OCI-C5x cells, with rucaparib 10 µM, 100% = cells with rucaparib alone
# [17] = at 0.000305 µM, OCI-C5x cells, without rucaparib
# [18] = at 0.000305 µM, OCI-P5x cells, with rucaparib 20 µM, 100% = cells with rucaparib alone
# [19] = at 0.000305 µM, OCI-P5x cells, without rucaparib
# [20] = at 0.00122 µM, OCI-C5x cells, with rucaparib 10 µM, 100% = cells with rucaparib alone
# [21] = at 0.00122 µM, OCI-C5x cells, without rucaparib
# [22] = at 0.00122 µM, OCI-P5x cells, with rucaparib 20 µM, 100% = cells with rucaparib alone
# [23] = at 0.00122 µM, OCI-P5x cells, without rucaparib
# [24] = at 0.00488 µM, OCI-C5x cells, with rucaparib 10 µM, 100% = cells with rucaparib alone
# [25] = at 0.00488 µM, OCI-C5x cells, without rucaparib
# [26] = at 0.00488 µM, OCI-P5x cells, with rucaparib 20 µM, 100% = cells with rucaparib alone
# [27] = at 0.00488 µM, OCI-P5x cells, without rucaparib
# [28] = at 0.0195 µM, OCI-C5x cells, with rucaparib 10 µM, 100% = cells with rucaparib alone
# [29] = at 0.0195 µM, OCI-C5x cells, without rucaparib
# [30] = at 0.0195 µM, OCI-P5x cells, with rucaparib 20 µM, 100% = cells with rucaparib alone
# [31] = at 0.0195 µM, OCI-P5x cells, without rucaparib
# [32] = at 0.0781 µM, OCI-C5x cells, with rucaparib 10 µM, 100% = cells with rucaparib alone
# [33] = at 0.0781 µM, OCI-C5x cells, without rucaparib
# [34] = at 0.0781 µM, OCI-P5x cells, with rucaparib 20 µM, 100% = cells with rucaparib alone
# [35] = at 0.0781 µM, OCI-P5x cells, without rucaparib
# [36] = at 0.313 µM, OCI-C5x cells, with rucaparib 10 µM, 100% = cells with rucaparib alone
# [37] = at 0.313 µM, OCI-C5x cells, without rucaparib
# [38] = at 0.313 µM, OCI-P5x cells, with rucaparib 20 µM, 100% = cells with rucaparib alone
# [39] = at 0.313 µM, OCI-P5x cells, without rucaparib
# [40] = at 1.25 µM, OCI-C5x cells, with rucaparib 10 µM, 100% = cells with rucaparib alone
# [41] = at 1.25 µM, OCI-C5x cells, without rucaparib
# [42] = at 1.25 µM, OCI-P5x cells, with rucaparib 20 µM, 100% = cells with rucaparib alone
# [43] = at 1.25 µM, OCI-P5x cells, without rucaparib
# [44] = at 5 µM, OCI-C5x cells, with rucaparib 10 µM, 100% = cells with rucaparib alone
# [45] = at 5 µM, OCI-C5x cells, without rucaparib
# [46] = at 5 µM, OCI-P5x cells, with rucaparib 20 µM, 100% = cells with rucaparib alone
# [47] = at 5 µM, OCI-P5x cells, without rucaparib
smiles,measurement,setting,value
Cn1cc(-c2ccc3nnc(C(F)(F)c4ccc5ncccc5c4)n3n2)cn1,outcome,[1],inactive
same,outcome,[2],inactive
same,outcome,[3],inactive
same,outcome,[4],inactive
same,outcome,[5],inactive
same,fold change,[6]; [10],0.861 (inactive)
same,fold change,[6]; [11],0.881
same,cell count,[6]; [12],6960
same,cell count,[6]; [13],8080
same,SSMD,[7],2.73
same,cell count,[7],6920
same,plate-normalised HSF1 focus index,[7],1.14 (inactive)
same,z-score,[8]; [14],-0.414 (inactive)
same,z-score,[8]; [15],0.567
same,viability,[9]; [16],113% (inactive)
same,viability,[9]; [17],90.8% (active)
same,viability,[9]; [18],102% (inactive)
same,viability,[9]; [19],89.6% (active)
same,viability,[9]; [20],123% (inactive)
same,viability,[9]; [21],106% (inactive)
same,viability,[9]; [22],104% (inactive)
same,viability,[9]; [23],98.1% (active)
same,viability,[9]; [24],118% (inactive)
same,viability,[9]; [25],109% (inactive)
same,viability,[9]; [26],107% (inactive)
same,viability,[9]; [27],101% (inactive)
same,viability,[9]; [28],116% (inactive)
same,viability,[9]; [29],114% (inactive)
same,viability,[9]; [30],106% (inactive)
same,viability,[9]; [31],98.3% (active)
same,viability,[9]; [32],110% (inactive)
same,viability,[9]; [33],110% (inactive)
same,viability,[9]; [34],104% (inactive)
same,viability,[9]; [35],102% (inactive)
same,viability,[9]; [36],120% (inactive)
same,viability,[9]; [37],112% (inactive)
same,viability,[9]; [38],105% (inactive)
same,viability,[9]; [39],95.6% (active)
same,viability,[9]; [40],133% (inactive)
same,viability,[9]; [41],123% (inactive)
same,viability,[9]; [42],107% (inactive)
same,viability,[9]; [43],104% (inactive)
same,viability,[9]; [44],130% (inactive)
same,viability,[9]; [45],137% (inactive)
same,viability,[9]; [46],97% (active)
same,viability,[9]; [47],104% (inactive)
Cc1cnc(-c2cnc(NCCNc3ccc(C#N)cn3)nc2-c2ccc(Cl)cc2Cl)[nH]1,outcome,[1],inactive
same,outcome,[2],inactive
same,outcome,[3],inactive
same,outcome,[5],inactive
same,fold change,[6]; [10],0.776 (inactive)
same,fold change,[6]; [11],0.884
same,cell count,[6]; [12],2900
same,cell count,[6]; [13],3740
same,SSMD,[7],-0.145
same,cell count,[7],7270
same,plate-normalised HSF1 focus index,[7],0.999 (inactive)
same,z-score,[8]; [14],-0.0957 (inactive)
same,z-score,[8]; [15],-0.0886
same,viability,[9]; [16],111% (inactive)
same,viability,[9]; [17],124% (inactive)
same,viability,[9]; [18],101% (inactive)
same,viability,[9]; [19],106% (inactive)
same,viability,[9]; [20],108% (inactive)
same,viability,[9]; [21],122% (inactive)
same,viability,[9]; [22],101% (inactive)
same,viability,[9]; [23],106% (inactive)
same,viability,[9]; [24],118% (inactive)
same,viability,[9]; [25],114% (inactive)
same,viability,[9]; [26],98% (active)
same,viability,[9]; [27],99% (active)
same,viability,[9]; [28],126% (inactive)
same,viability,[9]; [29],129% (inactive)
same,viability,[9]; [30],88.1% (active)
same,viability,[9]; [31],102% (inactive)
same,viability,[9]; [32],113% (inactive)
same,viability,[9]; [33],116% (inactive)
same,viability,[9]; [34],102% (inactive)
same,viability,[9]; [35],99.7% (active)
same,viability,[9]; [36],127% (inactive)
same,viability,[9]; [37],127% (inactive)
same,viability,[9]; [38],93.1% (active)
same,viability,[9]; [39],99.5% (active)
same,viability,[9]; [40],121% (inactive)
same,viability,[9]; [41],115% (inactive)
same,viability,[9]; [42],93.8% (active)
same,viability,[9]; [43],91.8% (active)
same,viability,[9]; [44],80.9% (active)
same,viability,[9]; [45],133% (inactive)
same,viability,[9]; [46],58.5% (active)
same,viability,[9]; [47],78% (active)
